Records with an inconclusive call do not appear. Calls of active or inactive are those of the source. Unless noted, calls follow the shape of the full dose curve.
How the values were obtained:
[1] = target: Androgen receptor (Homo sapiens) (UniProt P10275); experiment: qHTS assay for small molecule agonists of androgen receptor signaling (AID 588515; active = well fitted curve in the direction sought with a large enough effect in the signal ratio, with a control signal flat; the % refers to the signal ratio; also: % is scaled to controls: 0 for no effect and ±100 for the full control effect); conditions: AR-UAS-bla HEK293, beta-lactamase ratio, agonist 16 h; activation: hits give high values
Procedure, shortened: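 Stimulation of an AR-responsive β-lactamase reporter in GripTite HEK293 cells was measured after 16 h compound exposure at 37 °C, via CCF4 fluorescence after 2 h RT. EC50 from Hill fits, normalized to R1881 at 30 nM.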

[2] = target: Androgen receptor (Homo sapiens) (UniProt P10275); experiment: qHTS assay for small molecule antagonists of androgen receptor signaling (AID 588516; active = well fitted curve in the direction sought with a large enough effect in the signal ratio, with a control signal flat, not every such curve was filed as active; the % refers to the signal ratio; also: % is scaled to controls: 0 for no effect and ±100 for the full control effect)
Procedure, shortened: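 AR-UAS-bla GripTite HEK 293 cells (2000/well) treated with compound titrations plus 10 nM R1881 for 16 h at 37C. Beta-lactamase read by CCF4 FRET (460/530 nm); IC50 from Hill fits, normalized to R1881 and DMSO control wells.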

[3] = target: Glucocorticoid receptor (Homo sapiens) (UniProt P04150); experiment: qHTS assay for small molecule agonists of glucocorticoid receptor signaling (AID 588532; active = well fitted curve in the direction sought with a large enough effect in the signal ratio, with a control signal flat; the % refers to the signal ratio;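 also: 100% = dexamethasone at 0.1 µM and 0% = DMSO only wells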); conditions: HeLa MMTV-bla, beta-lactamase ratio, agonist, 18 h; hits give high values; percent of dexamethasone control, DMSO zero
Procedure, shortened: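 Cells were plated and rested 3-5 h at 37 C, compounds were added in titration and incubated 18 h, then CCF4 substrate was loaded for 2 h at RT before reading blue/green fluorescence. EC50 came from Hill-equation fitting.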

[4] = target: Glucocorticoid receptor (Homo sapiens) (UniProt P04150); experiment: qHTS assay for small molecule antagonists of glucocorticoid receptor signaling (AID 588533; active = well fitted inhibition curve with a large enough effect in the signal ratio, with a control signal flat, not every such curve was filed as active; the % refers to the signal ratio; also: % is scaled to controls: 0 for no effect and ±100 for the full control effect)
Procedure, shortened: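 Antagonist-mode qHTS: compound titrations added to GRE-bla HeLa cells, then dexamethasone 2 nM final; 18 h, 37 C. CCF4 FRET fluorescence normalized to dexamethasone and DMSO; IC50 from Hill fit.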

[5] = target: Peroxisome proliferator-activated receptor gamma (Homo sapiens) (UniProt P37231); experiment: qHTS assay for small molecule antagonists of peroxisome proliferator-activated receptor gamma signaling (AID 588537; active = well fitted inhibition curve with a large enough effect in the signal ratio, with a control signal flat, not every such curve was filed as active; the % refers to the signal ratio;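 also: reporter cells co-stimulated with 50 nM rosiglitazone agonist during compound treatment; % of control where 0% means no effect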)
Procedure, shortened: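 Read-out: CCF4 fluorescence (ex 405, em 460/530 nm) after 2 h at RT. Cells were HEK293 carrying a UAS-bla reporter and treated 16 h at 37 C with compound plus rosiglitazone (50 nM final). Normalized to rosiglitazone and DMSO.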

[6] = target: Vitamin D3 receptor (Homo sapiens) (UniProt P11473); experiment: qHTS assay for small molecule antagonists of vitamin D receptor signaling (AID 588541);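 also: receptor activated by calcitriol during compound treatment; series mostly up to about 77 µM; % is scaled to controls: 0 for no effect and ±100 for the full control effect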
Procedure, shortened: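 VDR-UAS-bla HEK293T cells in 2% charcoal-stripped FBS were stimulated with 1-alpha,25-dihydroxyvitamin D3 (3 nM final) plus compound for 16 h at 37 C. The beta-lactamase CCF4 readout was normalized to 50 nM agonist and DMSO, and Hill fits gave IC50.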

[7] = qHTS assay for small molecule agonists of the antioxidant response element (ARE) signaling pathway (AID 651741; active = well fitted activation curve with a large enough effect in the signal ratio; the % refers to the signal ratio; also: % of control where 0% means no effect)
Procedure, shortened: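 HepG2 ARE-bla reporter cells, 2,000/well; 5 h settle at 37 C/5% CO2; compound pin transfer (23 nL, DMSO); 16 h at 37 C; LiveBLAzer B/G FRET substrate, 2 h RT; fluorescence intensity read.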

[8] = qHTS assay for small molecule agonists of the antioxidant response element (ARE) signaling pathway measured by Nrf2-dependant transcriptional activity (AID 720636; active = well fitted activation curve with a large enough effect in the repeat runs;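 also: HepG2 cells with an ARE-driven luciferase reporter; % of control where 0% means no effect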)
Procedure, shortened: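 We exposed ARE-luc HepG2 cells, seeded in assay medium with 1% dialyzed FBS and allowed 6 hr to adhere, to test compounds overnight (16 hr, 37 C) before measuring luciferase with ONE-Glo.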

[9] = target: Peroxisome proliferator-activated receptor gamma (Homo sapiens) (UniProt P37231); experiment: qHTS assay for small molecule agonists of peroxisome proliferator-activated receptor gamma signaling (AID 588536; active = well fitted curve in the direction sought with a large enough effect in the signal ratio, with a control signal flat, not every such curve was filed as active; the % refers to the signal ratio;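 also: 0% = DMSO basal wells and 100% = rosiglitazone at 2 µM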)
Procedure, shortened: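 This is an agonist-mode beta-lactamase reporter assay in HEK293 PPAR-gamma-UAS-bla cells with 1% charcoal/dextran FBS. Compound titrations ran 16 h at 37 C before CCF4 detection. EC50 and efficacy are Hill fits scaled to 2 uM rosiglitazone (100%) and DMSO basal.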

[10] = target: Thyroid hormone receptor beta (Homo sapiens) (UniProt P10828); experiment: qHTS assay for small molecule antagonists of thyroid hormone receptor beta signaling (AID 588547; active = well fitted inhibition curve with a large enough effect in the signal ratio, with a control signal flat, not every such curve was filed as active; the % refers to the signal ratio); conditions: TR-UAS-bla HEK293, beta-lactamase ratio, antagonist mode, 18 h
Procedure, shortened: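 TR-UAS-bla GripTite HEK293 cells in 2% charcoal/dextran FBS medium; compounds 0.59 nM to 92 uM with T3 at 0.4nM final, 18 h at 37 C. Beta-lactamase read by CCF4 fluorescence (460/530 nm); Hill fits gave IC50 and efficacy.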

[11] = target: Thyroid hormone receptor beta (Homo sapiens) (UniProt P10828); experiment: qHTS assay for small molecule agonists of thyroid hormone receptor beta signaling (AID 588545)
Procedure, shortened: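 Cells (2500/well) were seeded, incubated 4 hrs at 37 C, dosed with a compound series, incubated 18 hrs, loaded with CCF4 dye for 2 hrs at RT, then read for fluorescence. Data were scaled between DMSO (0%) and 10 nM T3 (100%).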

[12] = target: Bile acid receptor (Homo sapiens) (UniProt Q96RI1); experiment: qHTS assay for small molecule antagonists of farnesoid X receptor signaling (AID 588526); also: % is scaled to controls: 0 for no effect and ±100 for the full control effect
Procedure, shortened: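 Antagonist mode: titrated compounds tested against chenodeoxycholic acid stimulation (normalized to 50 uM CDCA and DMSO) in GeneBLAzer HEK293T cells for 16 h. Beta-lactamase read by CCF4 fluorescence; IC50 from Hill fits.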

Vitamin D3 receptor (Homo sapiens), sequence (P11473 whole entry, looked up): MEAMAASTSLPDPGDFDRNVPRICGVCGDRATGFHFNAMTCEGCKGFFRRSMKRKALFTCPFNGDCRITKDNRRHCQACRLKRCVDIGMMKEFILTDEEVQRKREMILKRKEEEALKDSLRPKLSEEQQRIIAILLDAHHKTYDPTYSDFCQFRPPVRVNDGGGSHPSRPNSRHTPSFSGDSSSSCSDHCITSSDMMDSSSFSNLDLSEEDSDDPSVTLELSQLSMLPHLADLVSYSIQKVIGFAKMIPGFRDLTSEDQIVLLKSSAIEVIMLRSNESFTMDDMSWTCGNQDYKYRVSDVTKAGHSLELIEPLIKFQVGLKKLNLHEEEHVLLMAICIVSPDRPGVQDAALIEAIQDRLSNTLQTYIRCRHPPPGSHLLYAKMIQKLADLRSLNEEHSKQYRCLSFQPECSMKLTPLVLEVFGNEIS
Glucocorticoid receptor (Homo sapiens), sequence (P04150 whole entry, looked up): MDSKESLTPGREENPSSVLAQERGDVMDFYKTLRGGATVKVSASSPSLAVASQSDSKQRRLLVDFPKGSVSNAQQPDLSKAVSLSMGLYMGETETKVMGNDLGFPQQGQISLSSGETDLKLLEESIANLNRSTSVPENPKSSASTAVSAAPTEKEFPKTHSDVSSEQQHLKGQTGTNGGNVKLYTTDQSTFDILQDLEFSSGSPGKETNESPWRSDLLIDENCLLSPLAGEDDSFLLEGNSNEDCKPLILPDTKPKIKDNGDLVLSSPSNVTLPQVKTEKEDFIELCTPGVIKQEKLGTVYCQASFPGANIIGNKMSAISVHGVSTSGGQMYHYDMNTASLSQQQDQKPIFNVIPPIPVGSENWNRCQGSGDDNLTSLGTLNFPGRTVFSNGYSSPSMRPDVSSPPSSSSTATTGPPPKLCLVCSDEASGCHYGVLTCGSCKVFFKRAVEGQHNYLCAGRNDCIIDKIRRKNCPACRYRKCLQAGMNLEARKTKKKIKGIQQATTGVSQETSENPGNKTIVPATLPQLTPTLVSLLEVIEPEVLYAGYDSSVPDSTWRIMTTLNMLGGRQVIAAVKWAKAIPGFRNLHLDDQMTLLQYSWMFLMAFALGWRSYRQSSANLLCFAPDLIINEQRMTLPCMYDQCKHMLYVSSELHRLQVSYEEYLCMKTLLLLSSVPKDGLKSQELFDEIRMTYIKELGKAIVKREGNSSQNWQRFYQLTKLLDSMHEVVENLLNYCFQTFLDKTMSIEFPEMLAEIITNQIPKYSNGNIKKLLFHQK
Thyroid hormone receptor beta (Homo sapiens), sequence (P10828 whole entry, looked up): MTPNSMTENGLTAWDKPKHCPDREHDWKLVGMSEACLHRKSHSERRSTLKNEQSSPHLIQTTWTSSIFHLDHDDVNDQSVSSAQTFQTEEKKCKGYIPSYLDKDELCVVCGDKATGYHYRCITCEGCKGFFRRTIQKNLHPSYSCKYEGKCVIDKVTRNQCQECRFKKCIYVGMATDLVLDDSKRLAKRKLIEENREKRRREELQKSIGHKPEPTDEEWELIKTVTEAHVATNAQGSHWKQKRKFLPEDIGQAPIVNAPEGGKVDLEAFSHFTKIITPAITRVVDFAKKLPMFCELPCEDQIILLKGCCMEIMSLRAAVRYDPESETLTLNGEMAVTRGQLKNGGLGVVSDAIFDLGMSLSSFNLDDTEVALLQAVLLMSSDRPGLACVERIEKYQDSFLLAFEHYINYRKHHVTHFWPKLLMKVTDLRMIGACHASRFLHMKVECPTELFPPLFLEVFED
Bile acid receptor (Homo sapiens), sequence (Q96RI1 whole entry, looked up): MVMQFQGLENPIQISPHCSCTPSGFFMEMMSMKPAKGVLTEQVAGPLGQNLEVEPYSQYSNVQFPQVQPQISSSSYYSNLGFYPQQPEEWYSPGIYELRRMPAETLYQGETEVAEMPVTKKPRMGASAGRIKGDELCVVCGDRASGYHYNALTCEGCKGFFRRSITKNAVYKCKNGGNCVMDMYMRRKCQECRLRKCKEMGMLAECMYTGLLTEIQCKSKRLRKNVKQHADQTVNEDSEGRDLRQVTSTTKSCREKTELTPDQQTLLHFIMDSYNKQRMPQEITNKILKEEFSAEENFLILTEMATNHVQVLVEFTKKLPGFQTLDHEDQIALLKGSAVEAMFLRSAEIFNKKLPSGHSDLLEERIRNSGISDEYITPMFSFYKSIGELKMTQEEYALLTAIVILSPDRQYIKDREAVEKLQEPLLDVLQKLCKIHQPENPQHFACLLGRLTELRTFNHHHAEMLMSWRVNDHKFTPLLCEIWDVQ
Androgen receptor (Homo sapiens), sequence (P10275 whole entry, looked up): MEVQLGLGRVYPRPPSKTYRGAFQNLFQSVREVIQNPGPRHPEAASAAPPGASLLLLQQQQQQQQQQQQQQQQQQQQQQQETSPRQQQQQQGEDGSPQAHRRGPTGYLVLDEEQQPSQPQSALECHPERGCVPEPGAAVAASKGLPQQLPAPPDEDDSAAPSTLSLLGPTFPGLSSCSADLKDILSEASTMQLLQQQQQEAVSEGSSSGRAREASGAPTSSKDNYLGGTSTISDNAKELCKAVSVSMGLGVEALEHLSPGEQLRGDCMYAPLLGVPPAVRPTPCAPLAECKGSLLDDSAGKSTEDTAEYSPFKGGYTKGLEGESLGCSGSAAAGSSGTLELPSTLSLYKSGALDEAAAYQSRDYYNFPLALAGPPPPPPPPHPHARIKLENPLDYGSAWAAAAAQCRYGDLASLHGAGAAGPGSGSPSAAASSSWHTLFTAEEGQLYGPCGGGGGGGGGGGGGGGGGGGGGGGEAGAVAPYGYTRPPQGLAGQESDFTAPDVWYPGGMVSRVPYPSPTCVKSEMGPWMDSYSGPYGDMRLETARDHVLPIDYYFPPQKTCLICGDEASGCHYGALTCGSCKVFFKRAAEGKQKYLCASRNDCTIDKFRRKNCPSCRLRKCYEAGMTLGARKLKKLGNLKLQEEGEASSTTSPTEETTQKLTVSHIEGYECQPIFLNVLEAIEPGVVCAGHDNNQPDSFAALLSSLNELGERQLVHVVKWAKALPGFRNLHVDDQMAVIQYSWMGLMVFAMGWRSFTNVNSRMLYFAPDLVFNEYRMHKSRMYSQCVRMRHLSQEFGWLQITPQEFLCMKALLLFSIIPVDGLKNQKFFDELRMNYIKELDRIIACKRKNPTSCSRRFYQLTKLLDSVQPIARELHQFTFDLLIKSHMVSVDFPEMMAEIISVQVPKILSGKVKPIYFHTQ
Peroxisome proliferator-activated receptor gamma (Homo sapiens), sequence (P37231 whole entry, looked up): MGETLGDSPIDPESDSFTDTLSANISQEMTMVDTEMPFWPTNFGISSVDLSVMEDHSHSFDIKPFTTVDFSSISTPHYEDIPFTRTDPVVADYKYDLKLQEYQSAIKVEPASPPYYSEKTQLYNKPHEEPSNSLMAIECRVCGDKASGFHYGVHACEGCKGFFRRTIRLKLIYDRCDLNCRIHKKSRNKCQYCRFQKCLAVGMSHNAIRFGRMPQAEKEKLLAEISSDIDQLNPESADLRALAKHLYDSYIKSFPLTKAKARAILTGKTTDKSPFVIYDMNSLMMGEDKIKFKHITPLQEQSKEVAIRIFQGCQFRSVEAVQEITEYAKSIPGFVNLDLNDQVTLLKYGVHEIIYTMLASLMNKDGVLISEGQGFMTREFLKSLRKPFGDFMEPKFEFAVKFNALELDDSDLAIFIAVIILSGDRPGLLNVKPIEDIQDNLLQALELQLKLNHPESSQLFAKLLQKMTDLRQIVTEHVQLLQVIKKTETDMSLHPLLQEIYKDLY

CCCCOC(=O)c1ccccc1
inactive: activation [1] 0.383% | outcome [2] | activation [3] -8.22% | Potency [4] | Potency [5] | Potency [6] | Potency [7] | Potency [8]

C=C(C)C(=O)OCCOC(=O)C(=C)C
inactive: outcome [2] | activation [3] -0.861% | Potency [4] | outcome [9] | Potency [5] | Potency [6] | activity change % (negative = inhibition) [10] 17.4% | Potency [7]

CC/C=C\CCOC(=O)c1ccccc1O
inactive: activation [3] -3.47% | Potency [4] | outcome [9] | Potency [5] | Potency [6] | Potency [11] | activity change % (negative = inhibition) [10] 0.0454% | Potency [7] | Potency [8]

c1ccc2c(c1)Cc1ccccc1-2
inactive: Potency [12] | Potency [4] | outcome [9] | Potency [5] | Potency [11] | activity change % (negative = inhibition) [10] -15.6% | Potency [8]

O=C(O)c1ccc2c(c1)C(=O)OC2=O
inactive: activation [1] 5.43% | outcome [2] | activation [3] 1.9% | Potency [4] | outcome [9] | Potency [6] | Potency [11] | activity change % (negative = inhibition) [10] 1.57% | Potency [8]

O=C(O)CCCCCCCCCCC(=O)O
inactive: Potency [12] | activation [3] -1.99% | Potency [4] | activity change % (negative = inhibition) [10] 17.5% | Potency [7] | Potency [8]

CCCCN(CCCC)CCCC
inactive: Potency [12] | activation [3] 8.81% | Potency [4] | Potency [6] | Potency [11] | activity change % (negative = inhibition) [10] -2.52% | Potency [7] | Potency [8]

CCCCOCCOCCOC(=O)CCCCC(=O)OCCOCCOCCCC
inactive: Potency [12] | activation [3] -7.36% | Potency [4] | outcome [9] | Potency [5] | Potency [6] | Potency [11] | activity change % (negative = inhibition) [10] -12.6% | Potency [8]

— PubChem BioAssay (NCATS)
